From PubChem BioAssay AID2533 (National Center for Advancing Translational Sciences (NCATS), 2010) come the findings set out here.

Several values for one entry are separate records, joined by “and”; a condition that tells them apart may be missing. Identical values can stand only once. Inconclusive results are not listed. Unmarked numbers belong to inactive results. Activity calls are given as the source filed them. The call rests on the fitted dose curve; in most records, active means well fitted activation curve with a large enough effect; inconclusive means small, poorly fitted or top-dose-only effect; inactive means flat fitted curve, though single readings scatter.
Potency means the concentration at half of the fitted maximal effect.

Sequence of Pyruvate kinase PKM (Homo sapiens) (P14618 whole entry, looked up, canonical isoform): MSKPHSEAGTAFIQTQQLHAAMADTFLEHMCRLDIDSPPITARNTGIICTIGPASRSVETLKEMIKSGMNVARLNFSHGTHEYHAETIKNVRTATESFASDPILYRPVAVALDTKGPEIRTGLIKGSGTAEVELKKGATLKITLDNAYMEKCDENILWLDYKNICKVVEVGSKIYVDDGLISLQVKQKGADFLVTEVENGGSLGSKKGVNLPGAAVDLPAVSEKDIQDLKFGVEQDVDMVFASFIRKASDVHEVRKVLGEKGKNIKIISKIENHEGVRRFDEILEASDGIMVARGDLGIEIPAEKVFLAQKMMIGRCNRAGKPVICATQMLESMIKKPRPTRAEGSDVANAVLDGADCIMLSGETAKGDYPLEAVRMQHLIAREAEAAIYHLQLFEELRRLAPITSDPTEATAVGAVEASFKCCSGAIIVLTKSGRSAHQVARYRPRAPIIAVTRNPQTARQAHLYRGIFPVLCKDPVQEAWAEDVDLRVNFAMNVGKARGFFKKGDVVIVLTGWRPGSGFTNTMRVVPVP

The target of this experiment is Pyruvate kinase PKM (Homo sapiens) (UniProt P14618). Nature of the experiment: Confirmation Concentration-Response Assay for Activators of Human Muscle isoform 2 Pyruvate Kinase: for Probe SAR. Further: nearly all actives have a fitted effect of over 60% in size. On activity change, positive = activation: % of control where 0% means no effect. The following applies: purified PKM2, ATP generation, Kinase-Glo luminescence; series mostly up to 57.5 µM; activity change, positive = activation: at the top concentration. In short, it runs like this:
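Purified hPK-M2 at 0.1 nM final converted ADP (0.1 mM) and PEP (0.5 mM) to ATP over 1 hour at room temperature in imidazole buffer, pH 7.2. ATP formed was measured by Kinase-Glo luminescence, normalized to no-enzyme and uninhibited controls.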
In general terms: Kinase-Glo reads ATP consumption through a luciferase reaction.
On to `O=C1c2ccccc2C(=O)N1Cc1ccncc1`, for which the “activity change, positive = activation” value was 1.39%.
Take `COc1cc(F)c(S(=O)(=O)N2CCCN(S(=O)(=O)c3ccc(N)cc3)CC2)c(F)c1`: the Potency was 1.3 µM (active).
With `Cc1ccc(-c2nc3ccc(Cl)cn3c2Nc2ccccc2)o1`, the “activity change, positive = activation” value is 18.9%.
In the case of `Cc1ccc(NS(=O)(=O)c2cc3c(cc2C)NC(=O)CO3)cc1C`, the Potency was 0.58 µM (active).
For the molecule `Cc1cc(N2C(=O)c3ccccc3C2=O)n[nH]1`, the “activity change, positive = activation” value is 5.78%.
Regarding `CSc1cc2c(s1)c1cnn(Cc3cccc(O)c3)c(=O)c1n2C`, the Potency is 0.0411 µM (active).
`O=C1c2ccccc2C(=O)N1c1cccc2ncccc12`: the “activity change, positive = activation” value was 3.32%.
Same read-out and setting: then `O=S1(=O)N=C(OCc2ccccc2)c2ccccc21`, with -0.444%; and `COc1ccc(N2C(=O)c3ccccc3C2=O)cc1`, with 7.73%; and `COc1ccccc1OC1=NS(=O)(=O)c2ccccc21`, with 14.5%.
The same measure, in the same setting: then `O=C1CCc2cc([S+](=O)([O-])NC3CCOCC3)ccc2N1`, with -0.52%.
Regarding `Cc1cc2c(s1)c1cnn(Cc3cc(F)c(F)cc3F)c(=O)c1n2C`, the Potency was 1.12 µM (active).
Consider `O=S1(=O)N=C(Oc2cccc(-c3ccccc3)c2)c2ccccc21`, for which the “activity change, positive = activation” value is -2.19%.
On the same count and under the same terms, in the case of `O=C1CCc2cc(S(=O)(=O)Nc3ccc4ncccc4c3)ccc2N1` it was 21%.
In the case of `Nc1ccc(S(=O)(=O)N2CCN(S(=O)(=O)c3c(F)cccc3F)CC2)cc1`, the Potency was 0.919 µM (active).
Consider `Cc1ccc(-c2nc3cnccn3c2Nc2ccc(C(C)C)cc2)o1`, for which the “activity change, positive = activation” value was 24.6%.
On the same count and under the same terms, then `COc1ccc(-c2sc(N)nc2-c2ccccc2)cc1`, with 18.3%; and `Cc1ccc(-c2nc3cccc(C)n3c2Nc2ccc(F)cc2)o1`, with 12.2%.
With `O=C1c2ccccc2C(=O)N1c1cccc(Cl)c1`, the “activity change, positive = activation” value is 6.37%.
For `Cc1ccc(NS(=O)(=O)c2cc3c(cc2/C=C/c2ccccc2)NC(=O)CO3)cc1C`, the “activity change, positive = activation” value was 19.8%.
On the same count and under the same terms, in the case of `O=C1c2ccccc2C(=O)N1c1cccc2cccnc12` it was 7.05%; in that of `O=S1(=O)N=C(N2CCOCC2)c2ccccc21`, -8.06%.
On the same count and under the same terms, in the case of `O=C1c2ccccc2C(=O)N1c1cnc2ccccc2c1` it was 5.74%; in that of `Cc1ccccc1OC1=NS(=O)(=O)c2ccccc21`, 15.7%.
In the case of `Cc1ccc(NS(=O)(=O)c2ccc3c(c2)CCC(=O)N3)cc1Cl`, the Potency was 0.326 µM (active).
As to `O=C1c2ccccc2C(=O)N1C1CCCCC1`, the “activity change, positive = activation” value was 8.3%.
Still for that read-out and setting: then `COc1cc(N2C(=O)c3ccccc3C2=O)c2ncccc2c1`, with 5.59%.
As to `Cc1ccc(Nc2c(-c3ccc(C)s3)nc3ccccn23)cc1`, the Potency was 14.6 µM (active).
Consider `O=C1c2ccccc2C(=O)N1c1noc2ccccc12`, for which the “activity change, positive = activation” value was 12.9%.
The same measure, in the same setting: in the case of `Cc1ccc(C)c(OC2=NS(=O)(=O)c3ccccc32)c1` it was 2.92%; in that of `O=C1c2ccccc2C(=O)N1c1ccccc1O`, 4.71%; in that of `O=C1c2ccccc2C(=O)N1c1nccs1`, -2.41%.
For the molecule `O=C1CCc2cc(S(=O)(=O)Nc3cccc4ccccc34)ccc2N1`, the Potency was 13 µM (active).
For `COc1cc(F)c(S(=O)(=O)N2CCCN(S(=O)(=O)c3cccc(N)c3)CC2)c(F)c1`, the Potency is 1.16 µM (active) and 1.46 µM (active).
Take `COC(=O)c1ccccc1S(=O)(=O)Nc1ccc(OC)cc1`: the “activity change, positive = activation” value was 3.45%.
As to `COc1ccc(O)cc1`, the “activity change, positive = activation” value was 7.63%.
As for `CC(=O)Nc1cccc(S(=O)(=O)N2CCN(S(=O)(=O)c3ccc4c(c3)OCCO4)CC2)c1`, the Potency is 1.03 µM (active).
